# Reference: PubChem BioAssay (EPA / NIEHS)
# Results filed as inconclusive are left out. The source made the active and inactive calls. How the source made its calls: active means hit-call score of the fitted dose curve at least 0.9, where 1 is the maximum; inconclusive means response in the unintended direction; inactive means score below 0.9.
# Columns and labels:
# [1] = target: human Casein Kinase 1-delta (CK1D), CSNK1D (gene 1453) (UniProt P48730); test: NVS_ENZ_hCK1D: NovaScreen (NVS) Enzymatic Assay for human Casein Kinase 1-delta (CK1D) (AID 2283148)
# Summary of the method: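 Recombinant human CK1-delta, cell-free; fluorescent substrate with electrophoretic mobility-shift separation of product, read 1 h after dosing. Single 25 uM duplicate screen, then concentration-response up to 50 uM; loss of signal vs DMSO.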
# [2] = target: human Colony Stimulating Factor 1 Receptor (CSF1R), CSF1R (gene 1436) (UniProt P07333); test: NVS_ENZ_hCSF1R: NovaScreen (NVS) Enzymatic Assay for human Colony Stimulating Factor 1 Receptor (CSF1R) (AID 2283150)
# Summary of the method: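 Cell-free recombinant human CSF1R kinase with fluorescent substrate, product separated by electrophoretic mobility shift; read 1 h after dosing. Primary screen at 25 uM in duplicate, actives then in concentration-response up to 50 uM, relative to DMSO.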
# [3] = target: Glycogen synthase kinase-3 beta (Homo sapiens) (UniProt P49841); test: NVS_ENZ_hGSK3b: NovaScreen (NVS) Enzymatic Assay for human Glycogen Synthase Kinase-3 beta (GSK3b) (AID 2283165)
# Summary of the method: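 Recombinant enzyme with specific fluorescent substrate, 1 h, product separated by electrophoretic mobility shift. Primary duplicate screen at 25 uM; actives (e.g. 30% inhibition) followed in singleton concentration-response to 50 uM. Signal loss fitted versus DMSO.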
# [4] = target: human FYN Proto-Oncogene, Src family Tyrosine Kinase (Fyn), FYN (gene 2534) (UniProt P06241); test: NVS_ENZ_hFyn: NovaScreen (NVS) Enzymatic Assay for human FYN Proto-Oncogene, Src family Tyrosine Kinase (Fyn) (AID 2283161)
# Summary of the method: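 Recombinant enzyme with fluorescent substrate, product separated by electrophoretic mobility shift; read 1 h after dosing. Duplicate 25 uM single-point screen, actives retested in concentration series; loss of signal vs DMSO.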
# [5] = target: human Elastase, ELANE (gene 1991) (UniProt P08246); test: NVS_ENZ_hElastase: NovaScreen (NVS) Enzymatic Assay for human Elastase (AID 2283153)
# Summary of the method: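 Cell-free elastase from human neutrophils, 1.5 h after dosing, activity read by absorbance. Primary screen in duplicate at 25 uM; hits (e.g., 30% inhibition) rerun in singleton concentration-response up to 50 uM, fitted versus DMSO.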
# [6] = target: human Caspase 8 (CASP8), CASP8 (gene 841) (UniProt Q14790); test: NVS_ENZ_hCASP8: NovaScreen (NVS) Enzymatic Assay for human Caspase 8 (CASP8) (AID 2283146)
# Procedure: NVS_ENZ_hCASP8 is a biochemical, single-readout assay that uses extracted gene-proteins from E. coli in a cell-free assay. Measurements were taken 1 hour after chemical dosing in a 96-well plate.NVS_ENZ_hCASP8 is one of one assay component(s) measured or calculated from the NVS_ENZ_hCASP8 assay. It is designed to make measurements of enzyme activity, a form of enzyme reporter, as detected with fluorescence intensity signals by Fluorescence technology.Data from the assay component NVS_ENZ_hCASP8 was analyzed into 1 assay endpoint. This assay endpoint, NVS_ENZ_hCASP8, was analyzed in the positive analysis fitting direction relative to DMSO as the negative control and baseline of activity. Using a type of enzyme reporter, loss-of-signal activity can be used to understand changes in the enzymatic activity as they relate to the gene CASP8. Furthermore, this assay endpoint can be referred to as a primary readout, because this assay has produced multiple assay endpoints where this one serves a enzymatic activity function. To generalize the intended target to other relatable targets, this assay endpoint is annotated to the protease intended target family, where the subfamily is cysteine protease.
# Binding assays used specific radioligands (tritiated, iodinated) with non-radioactive competitive displacement ligands in agonist or antagonist protocols (as indicated) and various reference compounds and inhibitors to titrate specific binding to receptors and transporters. Most enzyme assays (CYPs, kinases, phosphatases, proteases, HDACs) used recombinant protein and specific substrates (fluorescence mostly, some colorimetric and radioactive) and inhibitors, followed by a biochemical separation of substrate and product. All assays for the biochemical HTS were initially run in duplicate at a single concentration (10 uM for CYP450 assays and 25 uM for all others). […] Each assay was run with positive and negative controls, and concurrent controls on every plate. The follow-up (secondary) screen tested active chemical-pairs in concentration series, as well as a few additional assays not tested in the primary screen, some selected negative inactives, and several cases re-run in the concentration series for confirmatory purposes.
# [7] = target: human Esterase Plasma (ES), BCHE (gene 590) (UniProt P06276); test: NVS_ENZ_hES: NovaScreen (NVS) Enzymatic Assay for human Esterase Plasma (ES) (AID 2283157)
# Summary of the method: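 Esterase from human plasma, cell-free, colorimetric absorbance read 0.25 h after dosing. Screened at 25 uM in duplicate, with threshold-passing chemicals run in concentration-response up to 50 uM; loss of signal fitted versus DMSO.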
# [8] = target: human Ephrin type-A Receptor 1 (EphA1), EPHA1 (gene 2041) (UniProt P21709); test: NVS_ENZ_hEphA1: NovaScreen (NVS) Enzymatic Assay for human Ephrin type-A Receptor 1 (EphA1) (AID 2283158);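 further: activity is signal loss versus DMSO meaning EphA1 kinase inhibition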
# Summary of the method: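 Fluorescent substrate conversion, resolved by mobility-shift separation, measured 1 hour post-dosing using recombinant enzyme; signal loss relative to DMSO baseline. Single-concentration duplicates at 25 uM preceded singleton concentration series topping at 50 uM.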
# [9] = target: human Dual Specificity Protein Phosphatase 3 (DUSP3), DUSP3 (gene 1845) (UniProt P51452); test: NVS_ENZ_hDUSP3: NovaScreen (NVS) Enzymatic Assay for human Dual Specificity Protein Phosphatase 3 (DUSP3) (AID 2283152);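 further: phosphatase activity of recombinant human DUSP3 on a fluorogenic substrate without cells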
# Summary of the method: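 Cell-free assay with recombinant human DUSP3 and fluorogenic substrate, read by fluorescence intensity. Primary screen ran duplicate at 25 uM; actives followed up in concentration series; loss of signal versus DMSO scored.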
# [10] = target: Histone deacetylase 3 (Homo sapiens) (UniProt O15379); test: NVS_ENZ_hHDAC3: NovaScreen (NVS) Enzymatic Assay for human Histone Deacetylase 3 (HDAC3) (AID 2283163)
# Summary of the method: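 Recombinant human HDAC3 with fluorescent substrate, 1 h after dosing; product separated from substrate by electrophoretic mobility shift and read by fluorescence. Primary screen at 25 uM in duplicate; actives (e.g. ≥30% inhibition) retested in concentration-response up to 50 uM.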
# Chain of human Casein Kinase 1-delta (CK1D), CSNK1D (gene 1453) (P48730 whole entry, looked up): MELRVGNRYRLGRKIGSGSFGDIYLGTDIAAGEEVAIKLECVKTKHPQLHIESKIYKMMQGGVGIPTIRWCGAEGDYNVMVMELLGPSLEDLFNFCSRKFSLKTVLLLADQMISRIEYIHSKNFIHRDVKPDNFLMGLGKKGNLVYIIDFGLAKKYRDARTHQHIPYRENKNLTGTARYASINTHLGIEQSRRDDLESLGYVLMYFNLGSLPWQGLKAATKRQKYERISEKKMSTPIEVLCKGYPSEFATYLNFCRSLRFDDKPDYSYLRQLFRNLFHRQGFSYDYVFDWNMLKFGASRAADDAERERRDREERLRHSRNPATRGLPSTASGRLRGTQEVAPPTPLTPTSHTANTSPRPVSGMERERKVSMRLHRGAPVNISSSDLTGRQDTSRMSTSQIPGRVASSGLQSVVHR
# Chain of human Caspase 8 (CASP8), CASP8 (gene 841) (Q14790 whole entry, looked up): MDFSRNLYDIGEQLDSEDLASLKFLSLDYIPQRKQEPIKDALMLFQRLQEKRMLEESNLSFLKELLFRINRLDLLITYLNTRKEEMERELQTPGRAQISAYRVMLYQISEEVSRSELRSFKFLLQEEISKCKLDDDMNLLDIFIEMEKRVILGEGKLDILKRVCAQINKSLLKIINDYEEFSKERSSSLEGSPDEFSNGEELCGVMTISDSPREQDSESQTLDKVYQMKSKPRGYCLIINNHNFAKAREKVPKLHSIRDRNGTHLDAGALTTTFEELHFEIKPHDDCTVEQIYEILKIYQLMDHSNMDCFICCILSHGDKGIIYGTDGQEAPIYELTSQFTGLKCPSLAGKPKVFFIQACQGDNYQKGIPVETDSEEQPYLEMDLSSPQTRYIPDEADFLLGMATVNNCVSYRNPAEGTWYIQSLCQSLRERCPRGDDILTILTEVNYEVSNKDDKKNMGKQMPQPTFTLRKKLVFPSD
# Chain of human Ephrin type-A Receptor 1 (EphA1), EPHA1 (gene 2041) (P21709 whole entry, looked up): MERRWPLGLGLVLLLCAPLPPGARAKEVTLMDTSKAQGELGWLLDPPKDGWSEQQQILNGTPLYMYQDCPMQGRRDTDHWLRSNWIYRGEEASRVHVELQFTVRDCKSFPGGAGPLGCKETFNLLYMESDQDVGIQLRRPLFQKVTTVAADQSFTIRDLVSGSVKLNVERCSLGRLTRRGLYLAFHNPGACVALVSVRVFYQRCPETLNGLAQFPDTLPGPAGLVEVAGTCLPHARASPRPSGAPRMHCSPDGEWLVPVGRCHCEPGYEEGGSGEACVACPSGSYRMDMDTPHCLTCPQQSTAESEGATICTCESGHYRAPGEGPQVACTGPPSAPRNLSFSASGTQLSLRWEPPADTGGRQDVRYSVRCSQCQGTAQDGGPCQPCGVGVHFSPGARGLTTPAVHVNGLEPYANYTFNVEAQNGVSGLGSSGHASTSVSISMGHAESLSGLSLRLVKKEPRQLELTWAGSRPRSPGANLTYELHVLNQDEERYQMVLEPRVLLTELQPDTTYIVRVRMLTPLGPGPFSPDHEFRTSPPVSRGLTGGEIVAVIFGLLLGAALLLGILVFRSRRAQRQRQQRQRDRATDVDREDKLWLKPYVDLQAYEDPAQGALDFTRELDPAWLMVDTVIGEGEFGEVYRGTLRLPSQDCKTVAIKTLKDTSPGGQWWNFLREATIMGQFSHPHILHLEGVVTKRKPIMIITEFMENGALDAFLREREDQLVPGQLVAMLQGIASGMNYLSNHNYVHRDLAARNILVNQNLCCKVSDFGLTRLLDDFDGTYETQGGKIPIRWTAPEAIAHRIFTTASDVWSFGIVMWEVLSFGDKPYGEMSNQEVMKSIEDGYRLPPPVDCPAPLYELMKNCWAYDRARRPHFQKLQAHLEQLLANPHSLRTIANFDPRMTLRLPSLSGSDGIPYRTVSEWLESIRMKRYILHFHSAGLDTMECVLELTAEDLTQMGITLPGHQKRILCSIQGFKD
# Chain of human Dual Specificity Protein Phosphatase 3 (DUSP3), DUSP3 (gene 1845) (P51452 whole entry, looked up): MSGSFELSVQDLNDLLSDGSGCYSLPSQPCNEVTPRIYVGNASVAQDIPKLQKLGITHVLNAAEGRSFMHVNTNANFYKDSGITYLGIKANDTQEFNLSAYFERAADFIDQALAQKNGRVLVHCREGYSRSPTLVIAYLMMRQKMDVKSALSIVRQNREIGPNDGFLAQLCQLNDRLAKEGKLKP
# Chain of human Esterase Plasma (ES), BCHE (gene 590) (P06276 whole entry, looked up): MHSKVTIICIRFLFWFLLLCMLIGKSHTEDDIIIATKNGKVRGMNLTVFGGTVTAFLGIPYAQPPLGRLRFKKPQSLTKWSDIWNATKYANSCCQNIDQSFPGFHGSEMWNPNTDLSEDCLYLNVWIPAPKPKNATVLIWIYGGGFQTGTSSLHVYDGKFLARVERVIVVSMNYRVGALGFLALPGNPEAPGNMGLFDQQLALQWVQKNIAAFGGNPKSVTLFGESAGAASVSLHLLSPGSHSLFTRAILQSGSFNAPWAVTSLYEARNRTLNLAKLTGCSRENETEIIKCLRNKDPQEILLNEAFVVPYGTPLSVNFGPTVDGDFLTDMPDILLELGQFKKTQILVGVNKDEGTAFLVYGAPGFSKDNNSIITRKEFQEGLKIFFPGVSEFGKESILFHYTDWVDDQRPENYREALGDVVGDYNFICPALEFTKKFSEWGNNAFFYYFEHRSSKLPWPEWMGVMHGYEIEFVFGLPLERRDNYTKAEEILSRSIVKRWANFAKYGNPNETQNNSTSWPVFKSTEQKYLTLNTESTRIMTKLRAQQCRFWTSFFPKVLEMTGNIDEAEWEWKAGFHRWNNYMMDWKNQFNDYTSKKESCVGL
# Chain of human Colony Stimulating Factor 1 Receptor (CSF1R), CSF1R (gene 1436) (P07333 whole entry, looked up): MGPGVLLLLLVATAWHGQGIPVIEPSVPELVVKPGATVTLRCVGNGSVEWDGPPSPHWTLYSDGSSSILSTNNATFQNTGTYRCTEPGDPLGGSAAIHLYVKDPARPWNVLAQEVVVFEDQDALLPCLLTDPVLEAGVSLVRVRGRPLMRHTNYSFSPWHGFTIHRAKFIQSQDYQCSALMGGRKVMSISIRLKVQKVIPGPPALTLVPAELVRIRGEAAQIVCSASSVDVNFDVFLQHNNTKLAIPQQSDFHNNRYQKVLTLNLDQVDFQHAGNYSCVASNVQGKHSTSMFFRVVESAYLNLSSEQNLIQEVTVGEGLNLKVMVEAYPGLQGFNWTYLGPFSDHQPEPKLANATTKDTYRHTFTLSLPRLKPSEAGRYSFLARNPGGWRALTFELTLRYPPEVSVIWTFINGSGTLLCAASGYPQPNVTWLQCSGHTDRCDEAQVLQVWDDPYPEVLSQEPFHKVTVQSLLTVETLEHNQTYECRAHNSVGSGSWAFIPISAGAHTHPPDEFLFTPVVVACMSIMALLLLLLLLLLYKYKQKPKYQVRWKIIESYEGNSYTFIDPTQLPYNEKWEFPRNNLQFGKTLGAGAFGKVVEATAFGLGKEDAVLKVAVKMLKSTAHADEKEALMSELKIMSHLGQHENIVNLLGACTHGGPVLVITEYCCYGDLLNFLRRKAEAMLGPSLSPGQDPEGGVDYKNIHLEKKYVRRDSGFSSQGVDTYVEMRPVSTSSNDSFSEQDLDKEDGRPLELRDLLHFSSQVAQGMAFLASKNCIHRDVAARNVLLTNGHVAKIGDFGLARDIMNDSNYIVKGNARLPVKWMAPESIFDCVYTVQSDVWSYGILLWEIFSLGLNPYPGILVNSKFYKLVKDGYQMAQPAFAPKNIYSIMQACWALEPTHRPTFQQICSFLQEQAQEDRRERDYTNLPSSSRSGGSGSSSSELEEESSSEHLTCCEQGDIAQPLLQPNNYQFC
# Chain of Glycogen synthase kinase-3 beta (Homo sapiens) (P49841 whole entry, looked up): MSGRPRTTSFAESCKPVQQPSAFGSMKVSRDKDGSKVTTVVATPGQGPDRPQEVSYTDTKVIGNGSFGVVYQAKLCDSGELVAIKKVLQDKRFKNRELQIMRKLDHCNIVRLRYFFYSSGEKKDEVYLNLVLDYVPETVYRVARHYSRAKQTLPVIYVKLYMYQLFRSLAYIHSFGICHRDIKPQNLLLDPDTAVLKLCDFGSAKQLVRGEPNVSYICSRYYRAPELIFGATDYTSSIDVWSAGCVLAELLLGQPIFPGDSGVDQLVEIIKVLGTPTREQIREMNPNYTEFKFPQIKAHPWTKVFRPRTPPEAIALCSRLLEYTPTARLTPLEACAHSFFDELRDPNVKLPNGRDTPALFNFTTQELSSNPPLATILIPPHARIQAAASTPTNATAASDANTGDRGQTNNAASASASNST
# Chain of human Elastase, ELANE (gene 1991) (P08246 whole entry, looked up): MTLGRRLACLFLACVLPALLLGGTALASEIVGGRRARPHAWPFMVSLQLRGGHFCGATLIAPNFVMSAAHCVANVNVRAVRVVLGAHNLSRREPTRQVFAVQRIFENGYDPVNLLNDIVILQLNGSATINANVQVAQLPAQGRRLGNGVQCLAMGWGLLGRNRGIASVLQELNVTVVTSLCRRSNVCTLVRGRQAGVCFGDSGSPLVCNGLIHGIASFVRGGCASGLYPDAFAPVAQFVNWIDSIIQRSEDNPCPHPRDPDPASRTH
# Chain of Histone deacetylase 3 (Homo sapiens) (O15379 whole entry, looked up): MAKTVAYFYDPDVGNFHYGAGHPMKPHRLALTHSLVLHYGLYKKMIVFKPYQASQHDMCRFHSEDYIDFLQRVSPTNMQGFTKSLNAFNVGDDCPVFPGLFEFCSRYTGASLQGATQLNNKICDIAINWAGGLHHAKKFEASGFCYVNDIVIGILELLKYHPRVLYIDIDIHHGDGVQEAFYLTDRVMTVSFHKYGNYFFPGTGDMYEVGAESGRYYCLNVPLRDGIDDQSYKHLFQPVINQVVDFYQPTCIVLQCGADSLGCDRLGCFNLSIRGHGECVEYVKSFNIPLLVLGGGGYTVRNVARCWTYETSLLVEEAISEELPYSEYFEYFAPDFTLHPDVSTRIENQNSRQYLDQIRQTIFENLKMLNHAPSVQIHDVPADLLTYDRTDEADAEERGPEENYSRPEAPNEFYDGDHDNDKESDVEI
compound,measurement,setting,value
Cc1ccc2ncccc2c1,AC50,[1],4.96 µM (active)
NS(=O)(=O)c1cc2c(cc1Cl)NCNS2(=O)=O,outcome,[2],inactive
same,outcome,[3],inactive
NCCO,outcome,[1],inactive
same,outcome,[4],inactive
same,outcome,[3],inactive
CCc1c(C(=O)NN2CCCCC2)nn(-c2ccc(Cl)cc2Cl)c1-c1ccc(Br)cc1,outcome,[2],inactive
same,outcome,[5],inactive
same,outcome,[3],inactive
FC(F)(F)C(F)(F)C(F)(F)C(F)(F)C(F)(F)C(F)(F)CCI,outcome,[6],inactive
same,outcome,[2],inactive
same,outcome,[7],inactive
same,outcome,[8],inactive
same,outcome,[3],inactive
CCOc1ccc2c(c1)C(C)=CC(C)(C)N2,AC50,[2],25 µM (active)
same,outcome,[3],inactive
CC1(C)CC(N=C=O)CC(C)(CN=C=O)C1 (configuration not stated),outcome,[6],inactive
CCCCCCCCCCCCCCCCCC(=O)O,AC50,[9],19.6 µM (active)
same,AC50,[5],7.85 µM (active)
Nc1ccccc1N,AC50,[9],16.4 µM (active)
same,AC50,[7],17.6 µM (active)
same,AC50,[3],22.3 µM (active)
CNC(=O)[C@H]1O[C@@H](n2cnc3c(NCc4cc(Cl)ccc4OCc4cc(C)no4)ncnc32)[C@H](O)[C@@H]1N,outcome,[6],inactive
O=C(OCCCCCOC(=O)c1ccccc1)c1ccccc1,outcome,[1],inactive
same,outcome,[2],inactive
same,outcome,[3],inactive
CC1=C(/C=C/C(C)=C/C=C/C(C)=C/CO)C(C)(C)CCC1,outcome,[1],inactive
same,AC50,[5],21.8 µM (active)
same,outcome,[4],inactive
Oc1ccc2c(c1)OC[C@@H](N1CCC(O)(c3ccc(F)cc3)CC1)[C@H]2O,outcome,[9],inactive
CCCCC(CC)COC(=O)CC(C(=O)OCC(CC)CCCC)S(=O)(=O)O (configuration not stated),AC50,[9],14.7 µM (active)
same,AC50,[5],25 µM (active)
same,outcome,[7],inactive
COc1cc(-c2nc(NC(=O)c3cc4cc(C)cc(C)c4n3CC(=O)O)sc2CCC2CCCCC2)c(OC)cc1Cl,AC50,[9],1.23 µM (active)
same,AC50,[5],5.61 µM (active)
Cc1nc(-c2ccc3c(c2)CCN(CCC2CCC(NC(=O)/C=C/c4ccc(F)cc4)CC2)CC3)no1 (configuration not stated),AC50,[5],18.3 µM (active)
CC(=O)Oc1ccccc1C(=O)O,outcome,[2],inactive
same,outcome,[3],inactive
CC(=O)C(C)=CC1C(C)=CCCC1(C)C (configuration not stated),outcome,[1],inactive
same,outcome,[3],inactive
Nc1ccc2c(c1)C(=O)c1ccccc1C2=O,AC50,[5],15.5 µM (active)
O=C(O)Cc1ccccc1Nc1c(Cl)cccc1Cl,AC50,[6],12.3 µM (active)
Cc1ccccc1Cl,outcome,[1],inactive
Nc1nc(N)c2nc(CNc3ccc(C(=O)N[C@@H](CCC(=O)O)C(=O)O)cc3)cnc2n1,outcome,[5],inactive
same,outcome,[7],inactive
CN1CCN(Cc2cc(-c3ccc4[nH]c(=O)oc4c3)co2)[C@@H](c2ccc(F)cc2)C1,AC50,[7],9.48 µM (active)
CCOC(=O)C(C)(C)Oc1ccc(Cl)cc1,outcome,[7],inactive
NCC1(Cc2noc(=O)[nH]2)CCCCC1,outcome,[7],inactive
CC(C)c1ccc(C(=O)N=C(N)N)cc1S(C)(=O)=O,outcome,[10],inactive
same,outcome,[3],inactive
CCCCc1ccc2c(n1)[C@@H](c1ccc(OC)cc1C[C@H](C)C(=O)O)[C@H](C(=O)O)[C@H]2c1ccc2c(c1)OCO2,outcome,[3],inactive
CCCc1cc(=O)[nH]c(=S)[nH]1,outcome,[3],inactive
NC(=O)Cn1c(=O)cc(CCN2CCN(c3nccc4sccc34)CC2)c2ccc(F)cc21,AC50,[7],13 µM (active)
same,outcome,[3],inactive
COCCOC[C@H](CC1(C(=O)NC2CCC(C(=O)O)CC2)CCCC1)C(=O)Oc1ccc2c(c1)CCC2 (some centres not stated),outcome,[7],inactive
Cc1cccc([N+](=O)[O-])c1C,outcome,[7],inactive
Cc1cc(=O)[nH]c(=S)[nH]1,outcome,[7],inactive
Cc1ccc(N(C)C)cc1,outcome,[3],inactive
Cc1oc(-c2ccccc2)nc1CCOc1cccc2c1ccn2CCC(=O)O,AC50,[5],11.9 µM (active)
same,outcome,[8],inactive
COc1cc(C=O)ccc1O,outcome,[5],inactive
same,outcome,[8],inactive
Cc1cccc(Nc2cc(Cl)nc(SCC(=O)O)n2)c1C,outcome,[5],inactive
C=CCOC(=O)c1ccccc1C(=O)OCC=C,outcome,[3],inactive
O=[N+]([O-])C(CO)(CO)CO,outcome,[3],inactive
O=c1c(O)c(-c2ccc(O)c(O)c2)oc2cc(O)cc(O)c12,outcome,[5],inactive
same,outcome,[10],inactive
same,AC50,[3],0.073 µM (active)
Cc1ccc(C(C)C)c(O)c1,outcome,[7],inactive
CC(C)(C)c1cc(O)c(C(C)(C)C)cc1O,outcome,[7],inactive
CCCCCCCCCCO,outcome,[3],inactive
C=CCc1ccc(O)c(OC)c1,outcome,[3],inactive
